Compounds with a hit are over-represented: about 2.4% of the library has one in this group of screens.
Cruzain noTriton: qHTS Assay for Promiscuous and Specific Inhibitors of Cruzain (without detergent); Cruzipain (Trypanosoma cruzi), P25779; purified cruzain, Z-FR-AMC fluorescence, no detergent; Potency, µM, inactives show max response, negative = inhibition, hits mostly inhibitors; hit rate 2.3% among 200,000;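 further: plate controls were enzyme without inhibitor for no effect and buffer without enzyme for full effect; nearly all actives have a fitted effect of over 40% in size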
Target sequence (P25779 123-467 limits assumed): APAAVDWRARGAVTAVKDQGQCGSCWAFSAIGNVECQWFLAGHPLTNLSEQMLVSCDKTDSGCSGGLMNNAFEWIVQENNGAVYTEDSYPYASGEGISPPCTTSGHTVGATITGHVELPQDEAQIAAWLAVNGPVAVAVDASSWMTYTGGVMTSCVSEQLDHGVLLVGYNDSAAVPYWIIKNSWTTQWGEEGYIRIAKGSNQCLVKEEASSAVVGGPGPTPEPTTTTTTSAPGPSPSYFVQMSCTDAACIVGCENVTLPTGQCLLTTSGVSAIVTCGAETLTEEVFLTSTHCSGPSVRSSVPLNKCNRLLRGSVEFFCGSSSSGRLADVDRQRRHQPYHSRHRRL
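Detergent-free condition (0.00005% Triton X-100) in acetate buffer pH 5.5 with DTT. 1.5 nM enzyme and compound were pre-mixed 15 min, then 2 uM Z-FR-AMC substrate added; reaction progress from fluorescence change between first and third reads (60 s).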
Cruzain Triton: qHTS Assay for Promiscuous and Specific Inhibitors of Cruzain (with detergent) | Cruzipain (Trypanosoma cruzi), P25779 | purified cruzain, Z-FR-AMC fluorescence, 0.01% Triton | Potency, µM, without a hit: max response, negative = inhibition, most hits filed as inhibitors | hit rate 0.43% among 200,000 | AID 1478, 2009;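 further: plate controls were neutral wells for no effect and buffer without enzyme for full effect; nearly all actives have a fitted effect of over 40% in size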
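Detergent-containing arm of a paired screen for aggregation-based inhibition: 0.01% Triton X-100 present. Cruzain at 1.5 nM cleaved 2 uM Z-FR-AMC at pH 5.5 with 5 mM DTT; AMC fluorescence gain over 60 s measured activity.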
An asterisk follows results filed as active. The call rests on the fitted dose curve; in most records, active means well fitted curve in the direction sought with a large enough effect; inconclusive means small, poorly fitted or top-dose-only effect, or another doubt; inactive means no such curve, though single readings can be large; an effect the other way counts as inactive or inconclusive. Potency means the concentration at half of the fitted maximal effect.

FC(F)(F)c1ccc(C2[C@H]3CN(Cc4ccc(-c5ccccc5)cc4)[C@H](c4ccccc4)C34CC2(c2ccccc2)C4)cc1 (stereo partly drawn) was read as Cruzain noTriton 12.6µM* and Cruzain Triton 3.0%.
For CC(=O)c1ccc(NC(=O)CN2C(=O)/C(=C/C(C)=C/c3ccccc3)SC2=S)cc1 the results were Cruzain noTriton 10µM* and Cruzain Triton -5.0%.
Screening O=C(COC(=O)CCc1nc2ccccc2s1)Nc1ncc(Cl)cc1Cl returned Cruzain noTriton -7.9% and Cruzain Triton -5.6%.
`O=C(Nc1nc(-c2ccco2)c(-c2ccco2)s1)C1CCC1` gave Cruzain noTriton -6.0% and Cruzain Triton -9.2%.
Screening Cc1ccc(-n2nc3ccc(NC(=O)/C=C/c4ccco4)cc3n2)cc1 returned Cruzain noTriton 15.8µM* and Cruzain Triton -7.2%.
Screening O=C(Nc1nc(-c2ccc(S(=O)(=O)N3CCCCCC3)cc2)cs1)c1ccccc1 returned Cruzain noTriton 10µM* and Cruzain Triton -3.3%.
For COc1ccc2c(c1)c1c(c(=O)n(Cc3ccccc3)c(=O)n1CC(=O)Nc1cc(C)cc(C)c1)n2C the results were Cruzain noTriton -0.6% and Cruzain Triton -1.9%.
For CCOC(=O)c1cnn(-c2nc(SC)nc3sc4c(c23)CCC4)c1N the results were Cruzain noTriton 7.94µM* and Cruzain Triton 0.8%.
For N#C/C(=C\c1cn(-c2ccccc2)nc1-c1cc2ccccc2o1)c1nc2ccccc2[nH]1 the results were Cruzain noTriton 7.94µM* and Cruzain Triton -2.6%.
Screening CC1CCC(NC(=O)C2(C)Cc3ccccc3C(=O)N2Cc2ccc(Cl)cc2)CC1 (stereo not drawn) returned Cruzain noTriton -15.1% and Cruzain Triton -2.9%.
Screening Cc1ccc(N2C(=O)CS(=O)(=O)C23C(=O)N(Cc2cccc(F)c2)c2ccccc23)cc1Cl (stereo not drawn) returned Cruzain noTriton 2µM* and Cruzain Triton -5.1%.
For CCOc1ccccc1NC(=O)CSc1nc2ccccc2c2nc(CCn3cncc3C)nn12 the results were Cruzain noTriton -3.2% and Cruzain Triton 0.2%.
Screening CSc1ccc(CNC(=O)CCn2c(=O)c3cccn3c3ccc(F)cc32)cc1 returned Cruzain noTriton 16.7% and Cruzain Triton -1.1%.
`COc1ccc(OC)c(S(=O)(=O)N2CCN(Cc3nc4ccc(C)cc4o3)CC2)c1` gave Cruzain noTriton inconclusive and Cruzain Triton -2.8%.
For CCCC(=O)NC(=S)Nc1ccccc1C(F)(F)F the results were Cruzain noTriton 12.4% and Cruzain Triton -1.7%.
`Cc1ccccc1Nc1c(-c2ccc(Br)cc2O)nc2sccn12` gave Cruzain noTriton 20µM* and Cruzain Triton -4.1%.
Cc1ccc(NC(=O)CSc2ccc(-c3cccs3)nn2)cc1Cl was read as Cruzain noTriton 9.0% and Cruzain Triton -2.1%.
COc1ccc(S(=O)(=O)N2CCN(c3ccc(Cl)c(Cl)c3)CC2)c2ccccc12 was read as Cruzain noTriton 7.94µM* and Cruzain Triton -0.8%.
`COc1ccccc1Nc1nc(C)nc(N)c1S(=O)(=O)c1ccccc1` gave Cruzain noTriton -11.9% and Cruzain Triton -3.2%.
O=Nc1c(O)[nH]c2ccccc12.[Cu].[O-]/N=C1/C(=[OH+])Nc2ccccc21 was read as Cruzain noTriton 5.9% and Cruzain Triton -0.3%.
COC1=CC(=O)C(O)=C/C1=C\C=C\c1ccccc1 was read as Cruzain noTriton -8.5% and Cruzain Triton -13.0%.
For O=C(/C=C/c1ccccc1)NC(=S)NNC(=O)Cc1cccs1 the results were Cruzain noTriton inconclusive and Cruzain Triton 6.2%.
For CCCC[C@@H]1C[C@H]1C(NC(=O)c1ccco1)c1ccc(Cl)cc1 (stereo partly drawn) the results were Cruzain noTriton 4.0% and Cruzain Triton -10.8%.
For Cc1ccc(Cl)cc1NC(=O)CCn1c(=O)c2cccn2c2cccnc21 the results were Cruzain noTriton 1.1% and Cruzain Triton 0.6%.
`CCOC(=O)c1sc(NC(=O)CSc2nnnn2-c2ccc(C)cc2)c(C(=O)OCC)c1C` gave Cruzain noTriton -28.6% and Cruzain Triton 1.4%.
Screening Cn1cccc1/C=C1\SC(=S)N(NC(=O)c2ccccc2Cl)C1=O returned Cruzain noTriton 12.7% and Cruzain Triton -9.9%.
For Nc1ccccc1C(=O)/C=C/c1ccccc1 the results were Cruzain noTriton -2.7% and Cruzain Triton 1.9%.
CCOC(=O)C1=C(c2ccccc2)N=c2s/c(=C\c3cccc(O)c3)c(=O)n2C1c1cccs1 (stereo not drawn) was read as Cruzain noTriton -4.1% and Cruzain Triton -4.0%.
`CCNc1sc(C(=O)c2cccs2)c(N)c1C#N` gave Cruzain noTriton -10.1% and Cruzain Triton 1.1%.
N#Cc1c(NC(=O)c2ccc(-c3ccccc3[N+](=O)[O-])o2)sc2c1CCCC2 was read as Cruzain noTriton inconclusive and Cruzain Triton 1.6%.
`Cc1cc(-c2csc(NC(=O)c3ccc(C#N)cc3)n2)c(C)n1Cc1ccccc1` gave Cruzain noTriton 10µM* and Cruzain Triton -0.9%.
CC1(C)C(C=C(Cl)Cl)C1C(=O)Nc1ccc([N+](=O)[O-])cc1 (stereo not drawn) was read as Cruzain noTriton 10µM* and Cruzain Triton 12.6µM*.
COc1ccc(/C=C/C(=O)NC(=S)NNC(=O)Cc2cccs2)cc1 was read as Cruzain noTriton 12.6µM* and Cruzain Triton 0.2%.
`CC(C)(C)c1ccc(C(=O)Nc2ccc(C=C(C#N)C#N)cc2)cc1` gave Cruzain noTriton 31.6µM* and Cruzain Triton -5.7%.
`O=C(Cc1ccc(S(=O)(=O)N2CCCCC2)s1)Nc1ccc(F)c(F)c1` gave Cruzain noTriton 1.2% and Cruzain Triton -9.3%.
For CC(C)(C)NC(=O)Cc1ccc(S(=O)(=O)N2CCCC2)s1 the results were Cruzain noTriton -4.0% and Cruzain Triton -5.7%.
For O=C(NS(=O)(=O)c1ccc(F)cc1)O[C@@H]1C(=O)c2cc(Br)ccc2O[C@H]1c1ccc2c(c1)OCO2 the results were Cruzain noTriton -8.6% and Cruzain Triton -0.9%.
For Clc1ss/c(=N\c2ccccn2)c1Cl the results were Cruzain noTriton 25.1µM* and Cruzain Triton 1.0%.
`O=C(CNc1ccc2ccccc2c1)N/N=C/c1cc2ccccc2nc1Cl` gave Cruzain noTriton 25.1µM* and Cruzain Triton -14.4%.
Screening CN(C)c1ccc(/C=N\NC(=S)SCN2C(=O)C3CCC(C)(C2=O)C3(C)C)cc1 (stereo not drawn) returned Cruzain noTriton 31.6µM* and Cruzain Triton 1.9%.
For COc1ccccc1CNC(=O)c1ccc2c(c1)N(Cc1cccc(Cl)c1)C(=O)c1ccccc1S2(=O)=O the results were Cruzain noTriton inconclusive and Cruzain Triton -0.4%.
Screening Oc1c(Br)cc(Br)cc1CN1CCN(Cc2ccccc2)CC1 returned Cruzain noTriton 1.6% and Cruzain Triton -2.1%.
`Cc1cc(C)nc(N/N=C/c2ccccc2OCc2ccc([N+](=O)[O-])cc2)n1` gave Cruzain noTriton -16.3% and Cruzain Triton -3.7%.
CCOc1ccc(-n2c(SCC(=O)N3CCc4ccccc43)nc3c([nH]c4ccccc43)c2=O)cc1 was read as Cruzain noTriton 1.9% and Cruzain Triton 0.3%.
